High-throughput results as filed in PubChem BioAssay.
PLK1 PBD block: blocks phosphopeptide binding to human PLK1 polo-box domain. P53350. Plk1 PBD binding of FITC phosphopeptide, fluorescence polarization. Potency, µM, inactives show max response, negative = inhibition, actives largely listed as inhibitors. 2.8% of 360,000 active. AID 720504; further: potency means the concentration at half of the fitted maximal effect; series mostly up to about 57 µM; on the % scale 0 is the no-effect control and ±100 the full control effect; nearly all actives have a fitted effect of over 65% in size
PI5P4Ka inh: PI5P4K alpha (human) kinase inhibition | 1.2% of 330,000 active | max response, % | PI5P4Kalpha enzyme, ADP-Glo luminescence, 60 min; stronger effect = lower value | AID 652105 | P48426; active means max response of -50% or lower; inconclusive means between -30% and -50%; inactive means -30% or higher; further: value at the top dose of about 77 µM; on the % scale 0 is the no-effect control and ±100 the full control effect
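Compounds were pin-transferred onto PI5P4Kalpha and substrate in HEPES pH 7.4 buffer with EGTA, CHAPS and 5% DMSO. ATP (5 microM final) started the reaction, which ran 60 minutes at room temperature before ADP-Glo detection.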
HP1b chromo inh: HP1-beta chromodomain-methylated histone interaction inhibition; P83916; AlphaScreen HP1-beta / biotin-H3K9me3 peptide binding; Potency, µM (top dose mostly 114 µM), without a hit: at the top dose activity change, negative = inhibition, actives largely listed as inhibitors; 0.56% of 390,000 active; AID 540317; further: potency means the concentration at half of the fitted maximal effect; nearly all actives have a fitted effect of over 70% in size
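AlphaScreen: HP1-beta (50 nM) preformed 30 min with biotin-H3(1-18)K9me3 peptide (50 nM) in PBS pH 7.4, 0.01% Tween-20. Compound added for 30 min at RT, then streptavidin donor/nickel chelate acceptor beads (10 ug/mL) for 30 min.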
BAZ2B block: blocks human BAZ2B; Potency, µM (highest dose often 114 µM), inactives show at the highest dose activity change, negative = inhibition, actives largely listed as inhibitors; AID 504333; AlphaScreen BAZ2B-H3K14Ac peptide displacement; 4.4% of 360,000 active; further: potency means the concentration at half of the fitted maximal effect; on the % scale 0 is the no-effect control and ±100 the full control effect; nearly all actives have a fitted effect of over 60% in size
Target sequence (Q9UIF8 whole entry, looked up): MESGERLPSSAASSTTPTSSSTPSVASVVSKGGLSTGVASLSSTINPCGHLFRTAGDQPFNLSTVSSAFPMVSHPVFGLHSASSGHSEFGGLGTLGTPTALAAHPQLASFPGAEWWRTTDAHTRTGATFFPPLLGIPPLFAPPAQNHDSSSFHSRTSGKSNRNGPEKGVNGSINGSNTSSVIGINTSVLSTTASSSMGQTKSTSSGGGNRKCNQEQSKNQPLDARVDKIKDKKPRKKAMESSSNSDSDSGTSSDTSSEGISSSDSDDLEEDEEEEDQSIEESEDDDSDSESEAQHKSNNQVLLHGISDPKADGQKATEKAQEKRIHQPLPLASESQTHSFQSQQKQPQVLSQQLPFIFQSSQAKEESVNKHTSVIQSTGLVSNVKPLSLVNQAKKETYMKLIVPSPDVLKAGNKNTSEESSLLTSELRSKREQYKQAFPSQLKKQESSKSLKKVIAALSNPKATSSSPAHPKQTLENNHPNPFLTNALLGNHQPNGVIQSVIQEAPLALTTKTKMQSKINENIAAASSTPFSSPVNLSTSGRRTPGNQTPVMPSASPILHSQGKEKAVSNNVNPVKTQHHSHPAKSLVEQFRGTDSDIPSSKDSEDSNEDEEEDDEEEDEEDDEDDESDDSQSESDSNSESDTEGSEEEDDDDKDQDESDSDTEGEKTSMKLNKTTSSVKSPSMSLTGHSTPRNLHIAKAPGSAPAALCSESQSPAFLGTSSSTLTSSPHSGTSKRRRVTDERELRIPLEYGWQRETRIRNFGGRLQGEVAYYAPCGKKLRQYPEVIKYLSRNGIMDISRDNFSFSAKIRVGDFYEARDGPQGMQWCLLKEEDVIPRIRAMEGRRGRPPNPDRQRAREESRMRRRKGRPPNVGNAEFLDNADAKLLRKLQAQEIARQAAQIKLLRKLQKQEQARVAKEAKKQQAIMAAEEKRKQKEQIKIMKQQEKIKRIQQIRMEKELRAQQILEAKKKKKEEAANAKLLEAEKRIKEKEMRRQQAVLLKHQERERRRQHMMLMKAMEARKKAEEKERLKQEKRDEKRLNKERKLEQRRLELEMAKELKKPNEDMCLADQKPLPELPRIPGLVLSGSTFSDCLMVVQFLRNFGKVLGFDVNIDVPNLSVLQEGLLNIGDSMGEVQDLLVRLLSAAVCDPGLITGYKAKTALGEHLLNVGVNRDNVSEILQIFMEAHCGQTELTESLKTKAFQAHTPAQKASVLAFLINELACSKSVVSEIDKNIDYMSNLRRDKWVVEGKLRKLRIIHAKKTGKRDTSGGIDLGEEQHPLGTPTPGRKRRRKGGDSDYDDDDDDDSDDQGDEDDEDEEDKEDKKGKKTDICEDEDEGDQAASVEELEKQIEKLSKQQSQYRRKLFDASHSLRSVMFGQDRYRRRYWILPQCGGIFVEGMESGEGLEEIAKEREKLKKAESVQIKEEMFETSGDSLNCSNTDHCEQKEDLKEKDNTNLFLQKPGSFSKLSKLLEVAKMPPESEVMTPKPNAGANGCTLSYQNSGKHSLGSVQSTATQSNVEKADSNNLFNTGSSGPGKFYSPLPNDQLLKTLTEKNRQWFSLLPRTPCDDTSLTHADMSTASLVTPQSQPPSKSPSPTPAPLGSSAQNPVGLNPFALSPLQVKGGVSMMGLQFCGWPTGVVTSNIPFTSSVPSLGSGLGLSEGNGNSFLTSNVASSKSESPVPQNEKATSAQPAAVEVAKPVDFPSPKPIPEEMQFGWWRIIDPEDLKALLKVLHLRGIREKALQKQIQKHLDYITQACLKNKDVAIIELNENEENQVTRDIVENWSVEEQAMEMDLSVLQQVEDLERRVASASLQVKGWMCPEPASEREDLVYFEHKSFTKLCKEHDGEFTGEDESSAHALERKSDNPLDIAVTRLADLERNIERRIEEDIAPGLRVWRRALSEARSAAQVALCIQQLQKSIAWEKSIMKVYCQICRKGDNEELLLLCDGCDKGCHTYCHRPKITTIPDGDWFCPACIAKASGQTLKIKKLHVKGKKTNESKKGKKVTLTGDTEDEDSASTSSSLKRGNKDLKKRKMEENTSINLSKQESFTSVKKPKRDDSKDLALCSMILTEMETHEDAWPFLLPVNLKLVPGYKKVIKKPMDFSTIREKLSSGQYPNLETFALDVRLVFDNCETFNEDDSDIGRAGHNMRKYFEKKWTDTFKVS
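AlphaScreen luminescence quantifies BAZ2B engagement of H3K14Ac peptide; the protein and biotinylated peptide are both at 50 nM final, buffer PBS pH 7.4 with 0.01% Tween-20, all steps at room temperature.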
G9a block: blocks human histone lysine methyltransferase G9a | Q96KQ7 | G9a H3K9 monomethylation, AlphaScreen, 2 h | Potency, µM (titrated, usually from 102 µM), for inactives: at the highest dose activity, negative = inhibition, actives largely listed as inhibitors | 8.8% of 350,000 active; further: potency means the concentration at half of the fitted maximal effect; on the % scale 0 is the no-effect control and ±100 the full control effect; nearly all actives have a fitted effect of over 75% in size
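Quantitative HTS format: methyltransferase activity on a biotin-tagged H3K9 peptide is measured by AlphaScreen, using a rabbit anti-monomethyl-H3K9 antibody with streptavidin donor and anti-IgG acceptor beads. Final levels are 20 nM enzyme, 500 nM peptide, 20 uM SAM; 2 h RT.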
JMJD2A Tudor: blocks the human JMJD2A Tudor domain | Potency, µM (highest dose often 114 µM), for inactives: top-dose activity change, negative = inhibition, hits mostly inhibitors | 4.4% of 390,000 active | AlphaScreen JMJD2A-Tudor / H3K4me3 peptide binding; further: potency means the concentration at half of the fitted maximal effect; on the % scale 0 is the no-effect control and ±100 the full control effect; nearly all actives have a fitted effect of over 50% in size
* marks the source's active call; other numbers are inactive results; ? = inconclusive; nt = no result shown; ! = not active in a repeat; [ ] = another dose, or the depositor's remark. Most compounds without a hit are left out; they make up all but 12% or so of the library. Unless noted, the call rests on the fitted dose curve; in most records, active means well fitted curve in the direction sought with a large enough effect; inconclusive means small, poorly fitted or top-dose-only effect, or another doubt; inactive means no such curve, though single readings can be large; an effect the other way counts as inactive or inconclusive.

SMILES | PLK1 PBD block | PI5P4Ka inh | HP1b chromo inh | BAZ2B block | G9a block | JMJD2A Tudor
CCOc1ccc(C(c2c(O)cc(C)n(Cc3ccco3)c2=O)N2CCCCC2)cc1 (stereo not drawn) | nt | nt | 8.6%[57 µM] | -9.0% | ? | -26.6%
CCN=C1S/C(=C\c2cc(Br)c(O)c(OC)c2)C(=O)N1CC | 13.8% | -73.1* | 26.6% | -6.5% | -4.6%[59 µM] | -18.6%
COCCCN1CCc2[nH]c(=S)[nH]c(=O)c2C1 | -12.8% | 3.4 | 13.1% | -36.6% | 35.5µM* | ?
COC(C[C@@H]1O[C@@H]1[C@H](O)[C@H](C)OCc1ccccc1)OC | -11.1% | -85.6* | 15.9% | -0.1% | 25.6%[59 µM] | -7.0%
O=S(=O)(Nc1cc(S(=O)(=O)N2CCOCC2)ccc1N1CCOCC1)c1ccc2c(c1)OCCO2 | -5.5% | 3.6 | 27.6% | 0.2% | 39.8µM* | -17.7%
Cn1cccc1Cc1nnc(SCC(=O)N2CCCCCC2)n1-c1ccc(F)cc1 | -5.7% | 1.2 | 29.2% | -33.1% | 50.1µM* | -23.2%
N#Cc1c(NC(=O)c2cc3nc(-c4ccc(Br)cc4)cc(C(F)(F)F)n3n2)sc2c1CCCC2 | nt | nt | -10.2% | 3.6% | 10µM* | -11.0%
CSc1nc2ccc(Nc3nc(N4CCOCC4)nc(N4CCOCC4)n3)cc2s1 | -16.3% | nt | 2.7% | 1.2% | 15.8µM* | -35.8%
COc1ccc(NC(=O)CN(CC(=O)Nc2ccc(OC)cc2)C(C)(C)CO)cc1 | 3.9% | 1.1 | 14.2% | -22.5% | 70.8µM* | -14.9%
Cc1sc2nc(CSc3ccc([N+](=O)[O-])cc3)[nH]c(=O)c2c1C | nt | nt | nt | -2.2% | ? | nt
C=CCOc1cccc(C2C(C(=O)c3ccco3)=C(O)C(=O)N2CCN2CCOCC2)c1 (stereo not drawn) | -17.4% | 1.0 | 48.2% | ? | -26.8%[12.7 µM] | ?
Cc1ccc(-n2cc(CNCCc3ncc(C)[nH]3)c(-c3ccc(F)cc3)n2)cc1 | -5.8% | 10.2 | -4.8% | ? | -22.3% | 56.2µM*
O=S(=O)(c1ccc2c(c1)CCCC2)N1CCN(c2nc(-c3ccccc3)nc3ccccc23)CC1 | nt | nt | 31.8% | nt | nt | -15.6%
CCNC(=O)CC1C(=O)N(c2ccc(F)cc2)C(=O)N1Cc1ccccn1 (stereo not drawn) | 26.7µM* | nt | -6.4% | -3.5% | nt | ?
CCC(=O)N1c2ccc(S(=O)(=O)NCc3cccc(OC)c3)cc2CC1C (stereo not drawn) | nt | nt | 64.7% | nt | 11.0%[59 µM] | -0.7%
COc1cc(/C=C/CNC[C@H]2O[C@@H](n3cnc4c(=O)[nH]c(N)nc43)[C@H](O)[C@@H]2O)ccc1O | -5.3% | -0.9 | nt | nt | nt | nt
Cc1cc(Br)c2nc(-c3ccccc3)c(Cc3cccc(Cl)c3)n2c1 | 12.2% | 1.0 | nt | nt | nt | nt
CCNC(=O)C1CC(=O)N(c2ccc(Br)cc2)C1 (stereo not drawn) | 23.8µM* | -7.6 | -5.6% | -2.3% | -21.8% | -15.1%[11.4 µM]
Cc1ccc(NC(C)c2cc(Cl)ccc2O)cc1 (stereo not drawn) | -16.0% | 0.1 | -29.0% | 50.1µM* | -38.0%[59 µM] | ?
Cc1cc(C)cc(CC(=O)N2CCC2(C)C(=O)NS(=O)(=O)c2cc(C)ccc2F)c1 (stereo not drawn) | -5.6% | -2.4 | nt | nt | nt | nt
O=C(O)c1ccccc1NCc1ccco1 | -2.6% | -9.2 | 13.2% | -11.1% | -6.7% | -10.9%
CCN(CC)S(=O)(=O)c1ccc2c(c1)c(=O)c(C(=O)N1CCN(c3cc(C)ccc3C)CC1)cn2C | nt | nt | 14.5% | nt | -1.3%[59 µM] | -23.7%
Cc1cccc(C)c1OCCCCN1CCNCC1 | -5.3% | -3.9 | -8.8% | ? | 25.1µM* | 6.31µM*
CN1CCC(CC(C(=O)N2CCCC2)(c2ccccc2)c2ccccc2)C1 (stereo not drawn) | 5.2% | -3.2 | 30.2%[57 µM] | nt | nt | -5.5%
O=C(CSc1nnc(CNc2ccc(F)cc2)o1)N1CCCc2ccccc21 | 26.7µM* | ? | -19.8% | ? | -4.2%[59 µM] | ?
SMILES | PLK1 PBD block | PI5P4Ka inh | HP1b chromo inh | BAZ2B block | G9a block | JMJD2A Tudor
CC(=O)Nc1ccc2c(c1)Cc1c(F)cccc1-2 | 0.1% | 1.3 | 40.6% | nt | nt | -7.5%
Clc1ccccc1-c1nc(NCc2cccnc2)c2ccccc2n1 | nt | nt | nt | nt | -43.6%[0.501 µM] | nt
COc1ccc(NC(=O)CSc2nnc(-c3ccc(F)cc3)o2)cn1 | -4.6% | 2.3 | 61.4% | 3.9% | -7.7%[0.501 µM] | -4.1%
CC1(C)C2([N+](=O)[O-])CN3CC1([N+](=O)[O-])CN(C2)C3c1ccc(O)c(O)c1 (stereo not drawn) | -3.2% | -1.1 | 14.5% | -17.0% | 22.4µM* | ?
O=C(Nc1cccc(Cl)c1)c1c(NC(=O)C(F)(F)F)sc2c1CCCC2 | nt | nt | ? | 50.1µM* | 3.98µM* | 79.4µM*
Cc1noc(C)c1-c1ccc2ncnc(Nc3ccc(F)cc3)c2c1 | nt | nt | nt | nt | 21.4%[0.501 µM] | nt
Cc1ccc(S(=O)(=O)N2CCC(C(=O)N[C@@H](C)C(=O)NC3CCCCC3)CC2)cc1 | -7.8% | 2.1 | 50.5% | 13.1% | ? | -15.0%
Cc1cc(C)nc(NS(=O)(=O)c2ccc(NC(=S)NC(=O)c3ccco3)cc2)n1 | -12.9% | 0.2 | 1.6% | 1.3% | 50.1µM* | -12.7%
COC(CN(C)C(=O)c1ccc2c(c1)NC(=O)c1ccccc1S2)OC | -7.1% | 0.8 | 33.4% | 3.3% | 3.7% | -3.7%
CCN(CC)C(=O)C1CCN(C(=O)c2cnn(-c3ccccc3)c2-n2cccc2)CC1 | nt | nt | 24.5% | 3.0% | 4.5%[59 µM] | -14.4%
C/C=C/c1ccc(OCC(=O)Nc2cc(OC)c(OC)c(OC)c2)c(OC)c1 | ? | 4.2 | 0.7% | nt | 1.0% | ?
Cc1noc(C)c1C(=O)N1CCC2(CC1)CN(C(=O)Nc1cccc(F)c1)C2 | nt | nt | nt | nt | -14.2%[12.7 µM] | nt
CC(=O)N1c2ccc(S(=O)(=O)N3CCC(C(=O)Nc4cccc(C)c4C)CC3)cc2CC1C (stereo not drawn) | 23.8µM* | -14.4 | -9.2% | -24.6% | 53.1% | ?
COc1ccc(C(=O)c2c(C)c3ccccc3n2CC(O)CNC(C)C)cc1 (stereo not drawn) | -0.3% | 1.2 | 1.2% | -8.5% | 44.7µM* | -26.1%
CC(=O)c1cccc(NC(=O)c2sc(-n3nc(C)c(Cc4ccccc4)c3C)nc2C)c1 | nt | nt | 36.0% | -6.6% | 5.8%[59 µM] | -6.0%
COc1cccc(CNC(=O)CCn2cccn2)c1 | nt | nt | 33.7% | -2.5% | 8.9%[59 µM] | 1.0%
Cn1c(SCc2cccc(F)c2)nnc1-c1ccccn1 | -9.1% | -0.5 | 18.5% | 70.8µM* | 0.7%[59 µM] | 79.4µM*
Cc1cc(Nc2ccc(N(C)C)cc2)n2ncnc2n1 | -1.3% | -3.3 | 10.9% | -7.9% | 44.7µM* | -14.6%
COc1ccc(-n2cc(-c3ccccc3)c3c(N4CCN(CCO)CC4)ncnc32)cc1 | -12.6% | nt | -8.7% | ? | 50.1µM* | ?
COc1cc(OC)c2c(C)cc(=O)oc2c1C(CCN1CCCC(C)C1)c1ccc(N(C)C)cc1 (stereo not drawn) | nt | nt | ? | nt | nt | 28.2µM*
CCCCn1c(=O)c(-[n+]2ccccc2)c([O-])c2ccccc21 | -5.2% | -0.8 | 48.8% | ? | 8.91µM* | -5.0%
O=C(/C=C/c1ccc2c(c1)OCO2)c1ccc(O)cc1O | -1.6% | -17.8 | -7.4%[57 µM] | nt | nt | ?
